According to PubChem BioAssay (NCATS):
Results filed as inconclusive are left out. Active and inactive are the calls of the source. The call rests on the fitted dose curve; in most records, active means well fitted curve in the direction sought with a large enough effect; inconclusive means small, poorly fitted or top-dose-only effect, or another doubt; inactive means no such curve, though single readings can be large; an effect the other way counts as inactive or inconclusive.

Tests used:
[1] = MultiTox-Fluor Cytotoxicity Assay - LYMP1-002 - Live Cells (AID 955); conditions: LYMP1-002 lymphoblastoid live-cell protease fluorescence viability; series mostly up to 46.1 µM;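 further: cells exposed to compound for 16 hours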
Method in brief: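 Human lymphoblastoid LYMP1-002 cells, 2500/well, treated 16 h at 37 C in complete medium. Live-cell protease activity via GF-AFC fluorescence (Ex/Em 405/510) after 60 min reagent incubation; AC50 from Hill fits.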

[2] = MultiTox-Fluor Cytotoxicity Assay - LYMP1-002 - Dead Cells (AID 960); conditions: LYMP1-002 lymphoblastoid cells, dead-cell protease fluorescence; series mostly up to 46.1 µM;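 further: cells exposed to compound for 16 h at 37 °C; nearly all actives have a fitted effect of over 60% in size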
Method in brief: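 Human lymphoblastoid LYMP1-002 cells, 2500/well, treated 16 h at 37 C; dead-cell protease cleavage of bis-AAF-R110 read by fluorescence (485/520); normalized to DMSO and 15 uM tetraoctylammonium bromide; AC50 from Hill fit.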

[3] = MultiTox-Fluor Cytotoxicity Assay - LYMP1-003 - Dead Cells (AID 961); conditions: LYMP1-003 lymphoblastoid cells, dead-cell protease fluorescence; series mostly up to 92.2 µM;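 further: cells exposed to compound for 16 h at 37 °C; nearly all actives have a fitted effect of over 70% in size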
Method in brief: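 LYMP1-003 lymphoblastoid, 2500 cells/well, 5 hr settle then 16 hr cpd at 37 C; MultiTox-Fluor reagent 60 min RT; Ex/Em 485/520 dead-cell signal; norm. DMSO = 0%, 15 uM tetraoctylammonium bromide = 100%; Hill AC50.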

[4] = MultiTox-Fluor Cytotoxicity Assay - LYMP1-003 - Live Cells (AID 962); conditions: LYMP1-003 lymphoblastoid cells, MultiTox-Fluor live-cell protease fluorescence; series mostly up to 92.2 µM;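 further: cells exposed to compound for 16 hours at 37 °C; cytotoxic hits lower the live-cell protease signal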
Method in brief: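 LYMP1-003 lymphoblastoid cells, 2500/well in complete medium, treated 16 h at 37 C; live-cell protease cleavage of GF-AFC read by fluorescence (Ex/Em 405/510) after 60 min reagent; AC50 from Hill fits of concentration-response.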

[5] = Cell Viability - LYMP1-003 - Assay at 24 hr (AID 963); conditions: LYMP1-003 lymphoblastoid cell viability; series mostly up to 92.2 µM
Method in brief: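 Human lymphoblastoid LYMP1-003 cells, 2500/well, treated 24 h at 37 C in complete medium. Viability read as intracellular ATP by CellTiter-Glo luminescence after 30 min at room temperature; AC50 from Hill-equation fits of qHTS concentration-response.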

[6] = Cell Viability - LYMP1-003 - Assay at 40 hr (AID 964); conditions: LYMP1-003 lymphoblastoid viability; series mostly up to 92.2 µM; further: nearly all actives have a fitted effect of over 60% in size
Method in brief: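 LYMP1-003 human lymphoblastoid cells, 2500/well, preincubated 5 h at 37 C, then treated with compound for 40 h at 37 C. Intracellular ATP read by CellTiter-Glo luminescence after 30 min at room temperature; AC50 from Hill-equation fits.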

[7] = Cell Viability - LYMP2-003 (AID 965); conditions: LYMP2-003 lymphoblastoid cell viability; series mostly up to 92.2 µM;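 further: cells exposed to compounds for 24 h before reading; nearly all actives have a fitted effect of over 50% in size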
Method in brief: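 Seed 2500 lymphoblastoid cells/well; incubate 5 hr, 37 C; add compounds; incubate 24 hr, 37 C; add CellTiter-Glo, 30 min RT; read luminescence. AC50 from Hill fit.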

[8] = Cell Viability - LYMP2-004 (AID 966); conditions: LYMP2-004 lymphoblastoid cell viability, qHTS; series mostly up to 92.2 µM; further: nearly all actives have a fitted effect of over 65% in size
Method in brief: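 Lymphoblastoid LYMP2-004 cells, 2500 per well, were preincubated for 5 hr and then treated with compound for 24 h at 37 C in complete medium. Viability was read as cellular ATP by CellTiter-Glo luminescence, and AC50 values were taken from Hill fits to concentration-response data.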

[9] = Cell Viability - LYMP2-005 (AID 967); conditions: LYMP2-005 lymphoblastoid cell viability; series mostly up to 92.2 µM
Method in brief: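 Acute cytotoxicity is scored as a concentration-dependent drop in intracellular ATP in human lymphoblastoid LYMP2-005 cells after 24 h compound treatment. ATP is quantified by luciferase luminescence, and AC50 is derived by Hill-equation modelling.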

[10] = Cell Viability - LYMP2-009 (AID 968); conditions: LYMP2-009 lymphoblastoid cell viability; series mostly up to 92.2 µM; further: nearly all actives have a fitted effect of over 55% in size
[11] = Cell Viability - LYMP2-011 (AID 969); conditions: LYMP2-011 lymphoblastoid cells viability; series mostly up to 92.2 µM; further: nearly all actives have a fitted effect of over 60% in size
Method in brief: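 2500 cells/well in complete medium, compound-treated 24 h at 37 C. Viability read as intracellular ATP by CellTiter-Glo luminescence after 30 min at room temperature. AC50 from Hill fits of qHTS concentration-response data.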

[12] = Cell Viability - LYMP2-013 (AID 970); conditions: LYMP2-013 lymphoblastoid cells viability; series mostly up to 92.2 µM; further: nearly all actives have a fitted effect of over 55% in size
Method in brief: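 Human lymphoblastoid LYMP2-013 cells, 2500/well, treated 24 h at 37 C in complete medium; viability as intracellular ATP by CellTiter-Glo luminescence after 30 min. AC50 from Hill fits of qHTS concentration-response.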

[13] = Cell Viability - LYMP2-015 (AID 971); conditions: LYMP2-015 lymphoblastoid cell viability; series mostly up to 92.2 µM; further: nearly all actives have a fitted effect of over 55% in size
Method in brief: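 LYMP2-015 human lymphoblastoid cells (2500/well) in complete medium, compound-treated 24 h at 37 C; viability read as cellular ATP by CellTiter-Glo luminescence after 30 min at room temperature. AC50 from Hill-equation fits of qHTS concentration-response data.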

[14] = Cell Viability - LYMP2-017 (AID 972); conditions: LYMP2-017 lymphoblastoid cell viability; series mostly up to 92.2 µM; further: nearly all actives have a fitted effect of over 55% in size
Method in brief: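 LYMP2-017 human lymphoblastoid cells (2500/well) settled 5 hr at 37 C, then exposed to compound 24 hr at 37 C in complete medium. Viability taken as intracellular ATP by CellTiter-Glo luminescence after 30 min at RT; AC50 from Hill fits.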

[15] = Cell Viability - LYMP2-019 (AID 973); conditions: LYMP2-019 lymphoblastoid cell line viability; series mostly up to 92.2 µM; further: nearly all actives have a fitted effect of over 55% in size
Method in brief: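 Human lymphoblastoid LYMP2-019 cells (2500/well) preincubated 5 h at 37 C, then treated 24 h at 37 C in complete medium. Viability by CellTiter-Glo ATP luminescence after 30 min at room temperature; AC50 from Hill fits.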

[16] = Cell Viability - LYMP2-021 (AID 974); conditions: LYMP2-021 lymphoblastoid cells viability; series mostly up to 92.2 µM
Method in brief: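 Human lymphoblastoid LYMP2-021 cells, 2500/well in complete medium, treated 24 hours at 37 C. Intracellular ATP by CellTiter-Glo luminescence (30 min, RT); AC50 from Hill fits of concentration-response.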

[17] = Cell Viability - LYMP2-023 (AID 975); conditions: LYMP2-023 lymphoblastoid cell viability; series mostly up to 92.2 µM
Method in brief: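 LYMP2-023 human lymphoblastoid cells, 2500/well, preincubated 5 hr at 37 C, then compound-treated 24 hr at 37 C in complete medium. CellTiter-Glo luminescence (ATP) after 30 min at room temperature; AC50 from Hill-equation fits; tetraoctylammonium bromide positive control.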

[18] = Cell Viability - LYMP2-025 (AID 976); conditions: LYMP2-025 lymphoblastoid cell viability; series mostly up to 92.2 µM
Method in brief: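 Human lymphoblastoid LYMP2-025 cells, 2500/well, exposed 24 h at 37 C in complete medium in 1536-well qHTS. Viability as cellular ATP by CellTiter-Glo luminescence; AC50 from Hill fits of concentration-response data.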

[19] = Cell Viability - LYMP2-002 (AID 977); conditions: LYMP2-002 lymphoblastoid cell viability, qHTS; series mostly up to 92.2 µM;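 further: compound exposure lasted 24 h at 37 °C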
Method in brief: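 Human lymphoblastoid LYMP2-002 cells, 2500 per well, exposed to compounds for 24 h at 37 C in complete medium; viability read as intracellular ATP by CellTiter-Glo luminescence, AC50 from Hill fits.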

[20] = target: Alpha-galactosidase (Coffea arabica) (UniProt Q42656); assay: Counterscreen for Glucocerebrosidase Inhibitors: qHTS Assay for Coffee Bean alpha-Galactosidase at pH 4.5 (AID 957); conditions: purified coffee bean alpha-galactosidase, fluorogenic substrate; series mostly up to 76.9 µM
Chain of Alpha-galactosidase (Coffea arabica) (Q42656 whole entry, looked up): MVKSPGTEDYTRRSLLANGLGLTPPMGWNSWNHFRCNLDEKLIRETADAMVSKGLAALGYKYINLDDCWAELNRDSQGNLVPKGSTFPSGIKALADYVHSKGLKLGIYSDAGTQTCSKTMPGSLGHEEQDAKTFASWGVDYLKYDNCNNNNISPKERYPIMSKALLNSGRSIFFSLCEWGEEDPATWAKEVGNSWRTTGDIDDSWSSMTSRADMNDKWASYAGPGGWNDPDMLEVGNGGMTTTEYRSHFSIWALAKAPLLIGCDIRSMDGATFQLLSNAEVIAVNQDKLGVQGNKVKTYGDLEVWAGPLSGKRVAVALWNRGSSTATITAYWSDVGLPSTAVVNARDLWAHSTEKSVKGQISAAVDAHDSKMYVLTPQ
Method in brief: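 Coffee bean enzyme (2 nM) with 80 uM 4-methylumbelliferyl alpha-D-galactopyranoside in 50 mM citric acid, 0.005% Tween-20, pH 4.5, 20 min at room temperature; compounds 0.7 nM–77 uM. Stopped at pH 10, fluorescence 365/440 nm; AC50 from Hill fits.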

Measured: Potency

CCCC(C)(COC(N)=O)COC(N)=O
not listed: [20]
inactive: all other assays above

NC(N)=Nc1nc(CSCC/C(N)=N/S(N)(=O)=O)cs1
inactive: [20]

CCN(CC)CCOC(=O)c1ccc(N)cc1
inactive: [20]

COC(=O)C(c1ccccc1)C1CCCCN1 (centres undefined)
not listed: [13] | [20]
inactive: all other assays above

Nc1ccccc1
not listed: [2] | [19] | [20]
inactive: all other assays above

Clc1ccc(C(c2ccc(Cl)cc2)C(Cl)(Cl)Cl)cc1
not listed: [5] | [20]
inactive: all other assays above

CCC(C)(C)c1ccc(O)cc1
not listed: [20]
inactive: all other assays above

O=C(O)CCCc1ccc(N(CCCl)CCCl)cc1
inactive: [1] | [20] | [2] | [3] | [4] | [5] | [15] | [17] | [18] | [19]

CN1CCC[C@@H]1c1cccnc1
inactive: [20]
